The values below come from PubChem BioAssay (NCATS).

Inconclusive results are not listed. Calls of active or inactive are those of the source. Unless noted, the call rests on the fitted dose curve; in most records, active means well fitted curve in either direction with a large enough effect (not every such curve was filed as active); inconclusive means small, poorly fitted or top-dose-only effect, or another doubt; inactive means flat fitted curve, though single readings scatter.

Test [1] deals with Lysosomal acid glucosylceramidase (Homo sapiens) (UniProt P04062). The test can be described thus: Glucocerebrosidase-p2 (AID 348; in the data active means potency below about 10 µM; further: potency means the concentration at half of the fitted maximal effect). To be noted: purified GBA, blue fluorogenic substrate, 40 min. The essentials: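 Normal human glucocerebrosidase (0.2 nM) with blue fluorogenic substrate (80 uM final) in citrate/phosphate pH 5.9 with 10mM sodium taurocholate, 0.01% tween-20; 40 min RT, NaOH/glycine stop; fluorescence Ex 365/Em 440; AC50 from a titration from 0.6 nM upwards.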

Test [2] can be described thus: AP1 Signaling Pathway (AID 357). Further: on the % scale 0 is the no-effect control and ±100 the full control effect. Conditions: ME-180 AP-1-bla reporter, EGF-induced, beta-lactamase ratio, 5 h; at 7.69 µM (top of the series) unless noted. The essentials:
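ME-180 cells with beta-lactamase reporter under AP-1 response element, stimulated with EC50 EGF; compounds tested in titration series, 5 h at 37 °C. CCF4 substrate added 2.5 h at room temperature; 460/530 nm emission ratio gave %activity and AC50.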

The nature of test [3]: Stat Signaling Pathway (AID 446).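 Further: ME-180 cervical cancer cells given 40 pM IL-6 alongside compound; SIE-controlled beta-lactamase reporter measured as 460/530 nm FRET emission ratio; on the % scale 0 is the no-effect control and ±100 the full control effect.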 Conditions: ME-180 SIE beta-lactamase reporter, IL-6 stimulated, 5 h; at 7.69 µM (top of the series) unless noted. The method in brief:
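Compound effects on IL-6-induced STAT reporter activity were measured in ME-180 cells. After overnight culture, cells were co-treated with 40 pM IL-6 for 5 hrs before beta-lactamase substrate loading at room temperature.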

The target in test [4] is Glucocorticoid receptor (Homo sapiens) (UniProt P04150). Briefly: GR-EFC Redistribution (AID 451; calls by dose curve; further: potency means the concentration at half of the fitted maximal effect). Conditions: CHO-K1 GR-EFC translocation, beta-gal luminescence, 2 h. The essentials: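 Translocation of GR-ED fusion to nuclear EA restores b-gal, read by luminescence after 1 h room-temperature detection. Engineered CHO-K1 biosensor cells, 1,000/well, exposed 2 h at 37 C to titrations up to 46 uM final.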

The target in test [5] is Mitogen-activated protein kinase 10 (Mus musculus) (UniProt Q61831). The test can be described thus: JNK3 AlphaScreen Assay (AID 530).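 Further: kinase came from lysate of stimulated human HepG2 cells; signal reports phosphorylation of biotinylated GST-cJun 1-79 at Ser73 with 10 µM ATP; on the % scale 0 is the no-effect control and ±100 the full control effect.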 To be noted: JNK3 lysate, c-Jun phosphorylation; series mostly up to 57.1 µM. The method in brief:
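qHTS titrations with 15 min compound pre-incubation before adding ATP (10 uM final). Read-out: AlphaScreen of Ser73-phosphorylated biotin-GST-cJun using HepG2 lysate JNK3 activated by IL-1β and TNFα.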
In general terms: Alpha assays give light when donor and acceptor beads are brought close together.

Test [6] has as its target 3',5'-cyclic-AMP phosphodiesterase 4B (Homo sapiens) (UniProt Q07343). Briefly: qHTS Assay for Inhibitors of PDE-IV (AID 607; active means well fitted activation curve with a large enough effect in the main read-out, with a control signal flat, not every such curve was filed as active; further: % of control where 0% means no effect). Conditions: HEK293 ACTOne CNG channel cells, membrane potential fluorescence; series mostly up to 22.9 µM. The essentials: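 ACTOne HEK293 cells carry a modified cAMP-gated CNG channel and express endogenous PDE4; plated 1000 cells/well, compounds up to 22.9 uM final. Membrane-potential dye fluorescence (ex 535/em 590) was read; parental cells received 10 uM forskolin + 100 uM RO 20-1724.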
Background: Quantitative high-throughput screening tests each substance at several concentrations.

Test [7] in a line: qHTS Assay for Lipid Storage Modulators (AID 1519; calls by dose curve). Conditions: Drosophila S3 cells, BODIPY lipid droplet/cell ratio, laser cytometry, cells loaded with oleic acid; for activity change, negative = inhibition: at 57.5 µM (top of the series). The method in brief:
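Cells seeded at 5,000 per well were treated with compounds over a concentration series and loaded with oleic acid (400 uM, as added). Lipid droplet fluorescence (488 nm excitation, 500-530 nm channel) was read by laser-scanning cytometry and normalized to 20 uM Triacsin C.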

Test [8] is described as follows: Primary qHTS for small molecule stabilizers of the endoplasmic reticulum resident proteome: Secreted ER Calcium Modulated Protein (SERCaMP) assay (AID 1508630; active means well fitted curve in the direction sought with a large enough effect; an effect the other way counts as inactive or inconclusive; further: on the % scale 0 is the no-effect control and ±100 the full control effect). To be noted: SH-SY5Y GLuc-SERCaMP (Gaussia luciferase released on ER calcium loss) secretion, thapsigargin, luminescence; series mostly up to 38.4 µM. The method in brief:
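The SH-SY5Y reporter protocol was run at 3 concentrations up to 38.3 uM (primary) or 11 concentrations (follow-up): 16 h compound, 100 nM thapsigargin for 4 h, then extracellular luciferase luminescence.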

A short description of test [9]: NFAT Signaling Pathway (AID 444). Conditions: Jurkat NFAT-bla M1, carbachol, beta-lactamase ratio, 5 h; at 7.69 µM (top of the series) unless noted. The method in brief: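 Read-out: CCF4 FRET ratio (460 nm/530 nm) after 1 h RT dye loading, used for %activity and AC50 from titration series. Cells: Jurkat NFAT-β-lactamase/M1 line, treated with compound plus 1 uM carbachol for 5 h, 37 °C.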

Test [10] addresses Glucocorticoid receptor (Homo sapiens) (UniProt P04150). The test can be described thus: GR-GFP Redistribution (AID 450;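 active means compounds whose dose series gives a full or clear partial fitted curve of increased nuclear translocation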; further: potency means the concentration at half of the fitted maximal effect). To be noted: U2OS GR-GFP nuclear translocation, laser cytometry, 2 h.
Test [11] deals with Cytochrome P450 2C9 (Homo sapiens) (UniProt P11712). The test can be described thus: qHTS Assay for Inhibitors and Substrates of Cytochrome P450 2C9 (AID 883; active means well fitted curve in the direction sought with a large enough effect; an effect the other way counts as inactive or inconclusive; further: on the % scale 0 is the no-effect control and ±100 the full control effect; nearly all actives have a fitted effect of over 60% in size). Conditions: recombinant CYP2C9, luciferin-H luminescence, 60 min; series mostly up to 57.1 µM. The essentials:
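Inhibition of CYP2C9 is scored as loss of luminescence, with 57uM sulphaphenazole defining 100% inhibition. Substrate Luciferin-H is used at 100uM, equal to its KM; enzyme at 10nM in 25mM KPO4, 60 min at 37C with NADPH regeneration.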

Test [12] can be described thus: qHTS Assay for Identification of Small Molecule Agonists for Hypoxia Response Element Signaling Pathway (AID 914; active means well fitted activation curve with a large enough effect in the signal ratio, with a control signal flat, not every such curve was filed as active; the % refers to the signal ratio; further: potency means the concentration at half of the fitted maximal effect). To be noted: ME-180 (cervical carcinoma) HRE-bla reporter, beta-lactamase ratio, CoCl2, 17 h; activation: stronger effect = higher value. The method in brief:
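HRE-bla ME-180 assay for agonist-like enhancement of an EC50 CoCl2 stimulus: 17 h at 37 degrees Celsius, CCF4 for 2.5 h, ratiometric 460/530 nm signal converted to %Activity and fitted to AC50.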

Test [13] can be described thus: Confirmation and Secondary Assay for Modulators of Hemoglobin Beta Chain Splicing at IVS2 705 locus (AID 930; active means well fitted curve in the direction sought with a large enough effect; an effect the other way counts as inactive or inconclusive;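 further: HeLa cells stably expressing the EGFP-705 splicing reporter; GFP fluorescence per well restored by corrected splicing of the IVS2-705 intron in EGFP; % of control where 0% means no effect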). Conditions: HeLa EGFP-705 splicing reporter, GFP fluorescence, 48 h; series mostly up to 38.3 µM. The essentials:
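HeLa IVS2-705 EGFP reporter cells, 500/well, compound 2 d at 37C; correct splicing yields fluorescent EGFP. Control: 500 nM antisense PNA. Read-out: total peak GFP intensity.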

The target of test [14] is Ubiquitin carboxyl-terminal hydrolase 1 (Homo sapiens) (UniProt O94782). Briefly: Inhibitors of USP1/UAF1: Pilot qHTS (AID 504865; active means well fitted curve in the direction sought with a large enough effect; an effect the other way counts as inactive or inconclusive;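 further: rhodamine fluorescence freed from ubiquitin-rhodamine substrate followed over time; top concentration of the series differs between compounds; on the % scale 0 is the no-effect control and ±100 the full control effect; nearly all actives have a fitted effect of over 35% in size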). To be noted: purified USP1/UAF1, Ub-rhodamine cleavage fluorescence; series mostly up to 54.9 µM. The essentials:
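USP1/UAF1 complex (1nM) preincubated with compound 15 min at room temperature, then Ub-Rho substrate (150nM final) added. Fluorescence read kinetically at 480/540 nm, 6 reads every 60 seconds. Buffer: 50mM HEPES pH 7.8, 0.5mM EDTA, 0.1 mg/ml BSA, 1mM TCEP, 0.01% Tween-20.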

[15] abbreviates: measured here: cell count channel max response.
Where [16] appears, read: measured here: lipid channel max response.

Lysosomal acid glucosylceramidase (Homo sapiens), sequence (P04062 whole entry, looked up): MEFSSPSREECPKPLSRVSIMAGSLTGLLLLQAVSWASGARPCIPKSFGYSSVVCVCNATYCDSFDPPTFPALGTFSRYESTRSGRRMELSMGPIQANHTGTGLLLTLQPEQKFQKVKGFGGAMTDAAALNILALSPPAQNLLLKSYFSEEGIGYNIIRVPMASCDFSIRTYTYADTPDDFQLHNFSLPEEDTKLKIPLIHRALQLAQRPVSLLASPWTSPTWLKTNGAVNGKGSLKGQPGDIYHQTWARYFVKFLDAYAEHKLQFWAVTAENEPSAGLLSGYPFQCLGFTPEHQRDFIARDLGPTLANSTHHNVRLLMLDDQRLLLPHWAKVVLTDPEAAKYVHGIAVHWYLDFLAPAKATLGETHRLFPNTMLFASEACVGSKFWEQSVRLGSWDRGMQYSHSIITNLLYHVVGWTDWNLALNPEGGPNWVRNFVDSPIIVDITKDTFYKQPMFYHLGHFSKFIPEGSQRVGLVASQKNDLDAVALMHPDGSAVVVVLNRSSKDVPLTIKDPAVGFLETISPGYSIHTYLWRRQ
Glucocorticoid receptor (Homo sapiens), sequence (P04150 whole entry, looked up, the tested form may be a part): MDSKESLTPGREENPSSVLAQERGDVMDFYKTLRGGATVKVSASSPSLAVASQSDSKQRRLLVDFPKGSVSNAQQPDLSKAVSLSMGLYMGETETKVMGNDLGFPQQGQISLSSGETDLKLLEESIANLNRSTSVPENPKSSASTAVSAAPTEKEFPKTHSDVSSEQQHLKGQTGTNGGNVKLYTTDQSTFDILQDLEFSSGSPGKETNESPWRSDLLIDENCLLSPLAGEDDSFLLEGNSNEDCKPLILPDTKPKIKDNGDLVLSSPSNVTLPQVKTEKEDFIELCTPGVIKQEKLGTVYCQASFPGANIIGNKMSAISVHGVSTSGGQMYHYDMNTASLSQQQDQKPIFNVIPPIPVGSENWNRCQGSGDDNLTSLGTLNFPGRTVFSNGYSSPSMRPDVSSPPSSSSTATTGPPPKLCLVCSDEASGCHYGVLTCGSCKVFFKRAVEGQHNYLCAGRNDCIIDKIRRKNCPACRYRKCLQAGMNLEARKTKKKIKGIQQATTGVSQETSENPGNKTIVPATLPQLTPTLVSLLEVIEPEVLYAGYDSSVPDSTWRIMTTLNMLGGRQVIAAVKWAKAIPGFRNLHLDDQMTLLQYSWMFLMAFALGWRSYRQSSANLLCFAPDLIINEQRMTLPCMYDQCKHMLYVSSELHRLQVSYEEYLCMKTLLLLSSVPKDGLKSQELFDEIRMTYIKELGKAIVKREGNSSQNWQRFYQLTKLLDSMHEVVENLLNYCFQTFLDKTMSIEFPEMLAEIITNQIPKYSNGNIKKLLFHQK
3',5'-cyclic-AMP phosphodiesterase 4B (Homo sapiens), sequence (Q07343 whole entry, looked up): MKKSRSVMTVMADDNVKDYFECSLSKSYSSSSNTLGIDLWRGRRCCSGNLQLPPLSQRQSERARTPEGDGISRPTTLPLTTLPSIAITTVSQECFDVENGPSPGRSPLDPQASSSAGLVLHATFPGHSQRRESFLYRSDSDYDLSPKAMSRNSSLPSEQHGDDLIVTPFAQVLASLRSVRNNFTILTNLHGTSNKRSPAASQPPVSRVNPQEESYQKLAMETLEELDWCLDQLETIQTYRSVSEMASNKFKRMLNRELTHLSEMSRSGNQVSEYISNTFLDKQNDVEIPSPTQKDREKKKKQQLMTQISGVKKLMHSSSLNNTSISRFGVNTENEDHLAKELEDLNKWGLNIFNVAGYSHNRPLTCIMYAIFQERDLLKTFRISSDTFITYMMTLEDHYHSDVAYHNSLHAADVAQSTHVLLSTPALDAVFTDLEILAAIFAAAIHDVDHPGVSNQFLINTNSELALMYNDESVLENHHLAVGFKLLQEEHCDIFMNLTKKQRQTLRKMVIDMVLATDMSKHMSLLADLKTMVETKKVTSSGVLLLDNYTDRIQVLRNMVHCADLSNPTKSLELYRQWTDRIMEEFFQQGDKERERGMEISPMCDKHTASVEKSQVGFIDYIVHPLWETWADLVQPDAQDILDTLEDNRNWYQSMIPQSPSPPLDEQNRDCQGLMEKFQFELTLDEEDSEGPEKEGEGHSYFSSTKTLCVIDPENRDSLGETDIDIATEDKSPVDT
Cytochrome P450 2C9 (Homo sapiens), sequence (P11712 whole entry, looked up): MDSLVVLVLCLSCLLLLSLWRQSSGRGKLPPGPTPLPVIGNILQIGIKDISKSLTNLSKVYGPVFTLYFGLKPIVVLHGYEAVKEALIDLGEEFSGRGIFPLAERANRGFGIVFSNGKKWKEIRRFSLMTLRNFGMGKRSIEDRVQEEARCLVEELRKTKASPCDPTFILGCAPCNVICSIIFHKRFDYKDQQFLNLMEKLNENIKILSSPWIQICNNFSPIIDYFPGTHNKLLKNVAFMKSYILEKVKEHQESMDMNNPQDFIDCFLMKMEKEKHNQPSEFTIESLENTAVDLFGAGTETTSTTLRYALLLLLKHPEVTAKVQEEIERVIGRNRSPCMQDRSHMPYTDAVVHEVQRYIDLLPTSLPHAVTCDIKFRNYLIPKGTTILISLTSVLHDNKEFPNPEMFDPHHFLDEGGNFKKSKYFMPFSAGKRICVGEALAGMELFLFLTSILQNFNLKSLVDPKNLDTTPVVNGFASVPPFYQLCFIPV
Ubiquitin carboxyl-terminal hydrolase 1 (Homo sapiens), sequence (O94782 whole entry, looked up): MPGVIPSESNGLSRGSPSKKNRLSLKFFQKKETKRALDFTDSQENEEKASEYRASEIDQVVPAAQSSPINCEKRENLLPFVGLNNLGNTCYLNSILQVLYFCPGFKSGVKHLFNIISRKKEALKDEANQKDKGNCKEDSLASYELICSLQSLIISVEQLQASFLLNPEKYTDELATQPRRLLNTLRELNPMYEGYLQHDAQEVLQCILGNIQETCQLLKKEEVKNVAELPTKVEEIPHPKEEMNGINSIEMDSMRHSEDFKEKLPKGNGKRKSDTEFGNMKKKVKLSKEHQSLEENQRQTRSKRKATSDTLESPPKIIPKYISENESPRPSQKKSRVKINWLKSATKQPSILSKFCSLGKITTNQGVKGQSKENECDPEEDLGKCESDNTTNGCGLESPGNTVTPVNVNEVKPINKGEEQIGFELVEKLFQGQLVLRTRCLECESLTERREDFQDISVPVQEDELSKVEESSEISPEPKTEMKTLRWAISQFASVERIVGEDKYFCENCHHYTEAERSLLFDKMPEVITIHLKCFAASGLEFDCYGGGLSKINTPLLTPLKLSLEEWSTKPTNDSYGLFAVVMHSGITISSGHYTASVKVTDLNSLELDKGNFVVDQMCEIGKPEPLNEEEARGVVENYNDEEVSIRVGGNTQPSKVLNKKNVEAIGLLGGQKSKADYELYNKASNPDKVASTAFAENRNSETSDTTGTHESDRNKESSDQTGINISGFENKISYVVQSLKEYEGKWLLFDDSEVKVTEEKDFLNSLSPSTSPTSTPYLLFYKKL

For `O=C(c1ccncc1)N1CCC2(CCCN(c3ccncc3)C2)CC1`, the Potency in test [1] was > 11.4 µM (inactive); in test [4], > 46 µM (inactive). For the same compound, the figures for the activity change, negative = inhibition in test [2] and in test [7] were -3.65% (inactive) and 0.736% (inactive), respectively. For the same compound, in test [3], the activity, negative = inhibition was -4.53% (inactive). Moreover, the Potency result in test [5] and in [6] was “inactive” in each case. In addition, the max response in test [7] (setting [15]) was -10.7%; in [7] (setting [16]), -8.67%. For the same compound, in test [8], the outcome was inactive.

On to `COc1ccccc1CN1CC2(CCN(C(=O)c3cccc(F)c3)CC2)C1`, for which the figures for the Potency in [1] and in [4] were > 11.4 µM (inactive) and > 46 µM (inactive), respectively. Further, the activity change, negative = inhibition in test [2] was -3.72% (inactive); in test [7] it was 3.26% (inactive). The activity, negative = inhibition in test [3] is 0.108% (inactive). For the same compound, the Potency entry in test [5] and in [6] was “inactive” throughout. The max response in test [7] (setting [15]) turned out to be 8.06%; in [7] (setting [16]), 13.5%. For the same compound, in test [8], the outcome was inactive.

With `COc1ccc(Oc2ncc3nc(-c4cn(C)c5ccccc45)c(=O)n(CCC#N)c3n2)cc1`, the Potency is > 11.4 µM (inactive) in [1], > 9.22 µM (inactive) in [10], > 46 µM (inactive) in test [4] and 3.16 µM (active) in test [12]. In addition, the activity change, negative = inhibition in test [2] is -1.79% (inactive); in test [9], -2.24% (inactive); in [7], -4.32% (inactive). In addition, the Potency entry in test [5], in test [6] and in test [11] was “inactive” each time. The figures for the max response in test [7] (setting [15]) and in test [7] (setting [16]) were 27.8% and 26.1%, respectively. Moreover, the outcome in [8] was inactive.

With `O=C(c1cnccn1)N1CCC2(CCN(Cc3cc(C(F)(F)F)cc(C(F)(F)F)c3)CC2)CC1`, the Potency is > 11.4 µM (inactive) in test [1] and > 46 µM (inactive) in test [4]. Moreover, the results for the activity change, negative = inhibition in [2] and in test [7] were 6.25% (inactive) and 2.5% (inactive), respectively. Moreover, the activity, negative = inhibition in test [3] is -5.04% (inactive). Also, the Potency result in test [5] and in test [6] was “inactive” throughout. Moreover, the max response in test [7] (setting [15]) is 13.6%; in test [7] (setting [16]), 15.1%. For the same compound, in [8], the outcome was inactive.

Consider `COc1ccc2[nH]cc(CCNc3nc(-c4cccc(NS(C)(=O)=O)c4)nc4ccccc34)c2c1`, for which the figures for the Potency in test [1], in test [10] and in test [4] were > 11.4 µM (inactive), > 46 µM (inactive) and > 46 µM (inactive), respectively. In addition, the values for the activity change, negative = inhibition in test [2] and in test [7] were -29.4% (inactive) and 8.36% (inactive), respectively. Moreover, in [3], the activity, negative = inhibition is -28.4% (inactive). For the same compound, the Potency entry in test [5], in test [6] and in test [14] was “inactive” each time. Further, the result in [13] and in test [8] was inactive. For the same compound, the max response was -14.6% in test [7] (setting [15]) and -4.03% in [7] (setting [16]).

With `COc1ccccc1CN1CCCC2(CCN(C(=O)c3cccc(F)c3)CC2)C1`, the values for the Potency in test [1] and in test [4] were > 11.4 µM (inactive) and > 46 µM (inactive), respectively. In addition, the activity change, negative = inhibition in test [2] was -7.36% (inactive); in test [7] it was 0.576% (inactive). Further, the activity, negative = inhibition in [3] was 1.24% (inactive). The Potency result in test [5] and in test [6] was “inactive” throughout. The max response in test [7] (setting [15]) is 3.85%; in [7] (setting [16]), 7.25%. In addition, the result in test [8] was inactive.

Regarding `COc1ccccc1CN1CCC2(CC1)CCN(C(=O)c1ccncc1)CC2`, the Potency is > 11.4 µM (inactive) in [1] and > 46 µM (inactive) in [4]. Also, the results for the activity change, negative = inhibition in test [2] and in test [7] were -13% (inactive) and -0.0628% (inactive), respectively. Also, the activity, negative = inhibition in test [3] is 5.76% (inactive). Moreover, the Potency entry in test [5] and in test [6] was “inactive” throughout. The max response in test [7] (setting [15]) is -18.4%; in test [7] (setting [16]), -17.2%. Further, the outcome in test [8] was inactive.
